Test results reported in PubChem BioAssay (NCI).
The panel holds about 83,000 compounds, 20% with a hit somewhere; the sample as a whole holds those more often.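 Note: values are percent growth. 100 is the growth of untreated cells, values between 100 and 0 indicate rising inhibition; between -100 and 0 indicates cell death.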 Values without a mark were called inactive. The source made the active and inactive calls.

Each compound was assayed on OVCAR-5 ovarian (assay: NCI-60 one-dose screen, 48 h (100 = growth as untreated, 0 = no growth, -100 = all killed)). Conditions: 10 µM unless noted.
Protocol: Growth inhibition of the OVCAR-5 human tumor cell line is measured as a screen for anti-cancer activity. Cells are grown in 96 well plates and exposed to the test compound for 48 hours. Compounds are tested at a single concentration, which is 10^-5 M for most compounds. The reported endpoint is percent growth (GI% or GIPRCNT), where numbers from 0 - 100% represent growth inhibition, and numbers from -100% - 0 represent cell death. For example, a value of 40 represents 60% growth inhibition. A value of 0 means no net growth occurred over the course of the experiment. A value of -40 indicates 40% of cells at the beginning of the experiment died by the end of the experiment. A value of -100 means all cells are dead at the end of the experiment.
NCI-60 Human Tumor Cell Lines Screen was performed using the standard one-dose NCI protocol, which is described in more detail at https://dtp.cancer.gov/discovery_development/nci-60/default.htm.
Compounds with GIPRCNT values below 10 were considered active. Activity score was based on GIPRCNT using the following formula: […]
Score is 0 for GIPRCNT values of 100 or above, 50 for GIPRCNT values of 0, and 100 for GIPRCNT values of -100.

| SMILES | growth |
| --- | --- |
| CN1CCN(CCOc2ccc(-c3cnc4c(-c5cccc(F)c5)cnn4c3)cc2)CC1 | 84.6% |
| CCCCCCCCNc1cccc2c1C(=O)c1ccccc1C2=O | 105% |
| C/C(=N\Nc1cc(C)c2cc(C)ccc2n1)c1ccccn1 | -33.3% (active) |
| O=C(NC(Cc1cn(Cc2ccccc2)cn1)C(=O)O)OCC1c2ccccc2-c2ccccc21 (stereo not given) | 105% |
| COc1ccc(-c2n[nH]nc2-c2cc3ccccc3s2)cc1O | 38.2% |
| CC1(n2nnnc2N2CCCN(c3ncccc3N)CC2)CCC1 | 98.7% |
| Cn1cc(-c2csc(-c3c[nH]c4ccccc34)n2)c2cccnc21 | 54% |
| Cc1nnc2nc(N)[nH]n2c1=O | 117% |
| COc1ccc2c(c1)C/C(=C\c1cc(-c3cc(OC)c(OC)c(OC)c3)n[nH]1)C2=O | 97.5% |
| Cc1csc(-c2ccc3c(c2)COC3(CCCN(C)C)c2ccc(F)cc2)c1 (stereo not given) | 72.1% |
| Cc1ccccc1-c1nc(C(Cl)Cl)nc2cc(-c3ccccc3)nn12 | 96.4% |
| COc1cc(/C=N/Nc2ncnc3c2c(C)nn3-c2ccc(F)cc2)ccc1O | 131% |
| Cc1ccc(N(CC(=O)Nc2ccc(S(=O)(=O)N3CCC(N4CCCC4)CC3)cc2)S(=O)(=O)c2ccc(Cl)cc2)cc1 | 88% |
| CC(=O)OC(C)COc1ccc(-c2ccccc2)cc1 (stereo not given) | 96.8% |
| Cc1ccc(-c2ccc(Nc3ccccc3)nn2)cc1S(N)(=O)=O | 101% |
| Oc1ccc(Nc2ccccc2)cc1 | 123% |
| C(=C\c1c[nH]c2ccccc12)/c1ccc2ccccc2n1 | 121% |
| COc1cnc2c(c1)C(=O)c1c-2n(CCCNC2=NCCS2)c(=O)c2cc([N+](=O)[O-])ccc12 | 28.9% |
| CC(=O)O[C@H]1CC[C@@]2(C)C(=CC[C@@H]3[C@@H]2CC[C@]2(C)C(=O)N(O)C(=O)C[C@@H]32)C1 | 98.9% |
| CC(=O)O[C@@H]1CCN2C(=O)N(C)c3ccccc3[C@@H]2C1 | 96.5% |

| SMILES | growth |
| --- | --- |
| N#CC1=C(N)Oc2ccc3ccccc3c2C1c1ccccc1 (stereo not given) | 55.8% |
| Cc1cc(C)c(NC(=O)c2sc3nc4c(cc3c2N)CCCC4)c(C)c1 | 90.8% |
| COc1cc(-c2cc3ncccc3c3nc(OCCN(C)C)c4cccnc4c23)cc(OC)c1OC | 44.8% |
| OCC(CO)(CCl)CCl | 98.1% |
| COc1ccc(C2C(C#N)=C(N)Oc3c2sc2c(F)cccc32)cc1 (stereo not given) | 69.3% |
| O=C(O)c1cccc2c1Cc1cc([N+](=O)[O-])ccc1-2 | 106% |
| CNC(=O)c1cc(Oc2ccc3nc(NC(=O)Nc4ccc(Cl)cc4)sc3c2)ccn1 | 92.3% |
| Cn1cc(-c2csc(-c3c[nH]c4ccc(F)cc34)n2)c2cccnc21 | 78.4% |
| c1ccc(CN2C(c3ccccc3)=Nc3ccccc3C2c2c[nH]c3ccccc23)cc1 (stereo not given) | 60.7% |
| O=C(c1ccccc1)C(CN1CCOCC1)c1ccccc1 (stereo not given) | 116% |
| CC1(C)C(=O)/C(=C\c2cccnc2)C[C@]2(C)[C@H]3CC[C@@H]4[C@@H](C(=O)/C=C/c5ccncc5)CC[C@@]4(C)[C@]3(C)CC[C@@H]12 | 18.1% |
| c1ccc2[nH]c(-c3ccc(Nc4nc(N5CCCCC5)nc(N5CCOCC5)n4)cc3)nc2c1 | 73.9% |
| Cc1cc(Cl)nc(N(CCCNc2ccnc3cc(Cl)ccc23)Cc2ccco2)n1 | 31.9% |
| NC1=C(C/C(N)=N\O)C(c2ccccc2Cl)c2c(ccc3ccccc23)O1 (stereo not given) | 100% |
| NCCn1cc(-c2nc(-c3c[nH]c4ncccc34)cs2)c2ccccc21 | 102% |
| COc1ccc(-c2cc(/C=C/C(=O)c3ccc(OC)c(OC)c3)[nH]n2)cc1 | 48.5% |
| Cc1ccc2c(c1)c1nc3cc(C)c(C)cc3nc1n2CCN(C)C | 20.5% |
| Cc1ccc(-c2nn(Cc3cn(-c4cc(C)nc5ccccc45)nn3)c3ncnc(N)c23)cc1 | 57.9% |
| O=c1[nH]c(=S)[nH]c2nc[nH]c12 | 90.5% |
| C=CC(=O)N[C@H](Cc1ccc(-c2cc(Cl)cc(Cl)c2)cc1)[C@H](O)[C@@H](O)C(=O)O | 96% |
